In PubChem BioAssay (EPA / NIEHS):
The source made the active and inactive calls. Rule for the calls: active = hit-call score of the fitted dose curve at least 0.9, where 1 is the maximum; inactive = score below 0.9.

How the values were obtained:
Settings in all cases: mRNA level, 48 h; actives raise or lower the signal
[1] = read-out: ABC Transporter (ABCB11), ABCB11 (gene 8647); test: LTEA_HepaRG_ABCB11: Life Technologies and Expression Analysis (LTEA) Assay for ABC Transporter (ABCB11) using HepaRG (AID 2283463)
Procedure, shortened: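 ABCB11 transcript levels quantified by TaqMan qRT-PCR against three housekeeping genes after 48 h chemical exposure of HepaRG cultures. Concentrations up to 100 uM in half-log steps, 0.5% DMSO vehicle; both induction and suppression scored.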

[2] = read-out: ABC Transporter (ABCC2), ABCC2 (gene 1244); test: LTEA_HepaRG_ABCC2: Life Technologies and Expression Analysis (LTEA) Assay for ABC Transporter (ABCC2) using HepaRG (AID 2283464)
Procedure, shortened: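 Endpoint is ABCC2 transcript level from qRT-PCR, normalized to three housekeeping genes and fitted bidirectionally relative to DMSO. Human HepaRG cells received test chemical for 48 h at up to 100 uM (8 points, half-log steps, 0.5% DMSO), duplicate wells.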

[3] = read-out: ATP-citrate lyase (ACLY), ACLY (gene 47); test: LTEA_HepaRG_ACLY: Life Technologies and Expression Analysis (LTEA) Assay for ATP-citrate lyase (ACLY) using HepaRG (AID 2283466)
Procedure, shortened: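 ACLY mRNA quantified by qRT-PCR on Fluidigm arrays against three housekeeping genes, after 48 h chemical treatment of HepaRG cells (top concentration 100 uM, half-log steps, 0.5% DMSO vehicle). Up- or down-regulation fitted relative to DMSO.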

[4] = read-out: Peroxisomal acyl-coenzyme A oxidase 1 (ACOX1) gene, ACOX1 (gene 51); test: LTEA_HepaRG_ACOX1: Life Technologies and Expression Analysis (LTEA) Assay for Peroxisomal acyl-coenzyme A oxidase 1 (ACOX1) gene using HepaRG (AID 2283467)
Procedure, shortened: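 ACOX1 transcript levels were quantified by TaqMan qRT-PCR against three housekeeping genes after 48 h chemical exposure of differentiated human HepaRG cells. Exposure used eight half-log steps topping at 100 uM, 0.5% DMSO vehicle, in duplicate. Bidirectional curve fits were made relative to DMSO.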

[5] = read-out: Alkaline Phosphatase, Placental (ALPP) gene, ALPP (gene 250); test: LTEA_HepaRG_ALPP: Life Technologies and Expression Analysis (LTEA) Assay for Alkaline Phosphatase, Placental (ALPP) gene using HepaRG (AID 2283468)
Procedure, shortened: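 ALPP transcript level, measured by qRT-PCR and normalized to three housekeeping genes (ACTB, GAPDH, POLR2A), after 48 h dosing of differentiated HepaRG in serum-free induction medium. Top concentration 100 uM with half-log dilutions (8 points, 0.5% DMSO, duplicates); bidirectional fitting relative to DMSO.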

[6] = read-out: Bcl-2 (BAD) gene, BAD (gene 572); test: LTEA_HepaRG_BAD: Life Technologies and Expression Analysis (LTEA) Assay for Bcl-2 (BAD) gene using HepaRG (AID 2283469)
Procedure, shortened: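 Read-out: qRT-PCR of BAD mRNA, normalized to three housekeeping genes. Human HepaRG cultures got 48 h chemical exposure in 0.5% DMSO, duplicate eight-point half-log series topping at 100 uM. Gain or loss of signal fitted versus DMSO vehicle.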

[7] = read-out: adenosine kinase (ADK) gene, ADK (gene 132); test: LTEA_HepaRG_ADK: Life Technologies and Expression Analysis (LTEA) Assay for adenosine kinase (ADK) gene using HepaRG (AID 2283471)
Procedure, shortened: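 HepaRG (human liver), 48 h chemical exposure, 8-pt half-log series, top 100 uM, 0.5% DMSO vehicle. Readout: ADK mRNA by qRT-PCR vs housekeeping genes; bidirectional curve fit relative to DMSO baseline.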

[8] = read-out: Alpha-fetoprotein (AFP) gene, AFP (gene 174); test: LTEA_HepaRG_AFP: Life Technologies and Expression Analysis (LTEA) Assay for Alpha-fetoprotein (AFP) gene using HepaRG (AID 2283472)
Procedure, shortened: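 Measures AFP mRNA change in HepaRG after 48 h chemical exposure (8 half-log concentrations, highest 100 uM, 0.5% DMSO). Fold change relative to DMSO, fitted in both directions.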

BCL2L11 (gene 10018) = test: LTEA_HepaRG_BCL2L11: Life Technologies and Expression Analysis (LTEA) Assay for Bcl-2 (BCL2L11) gene using HepaRG (AID 2283473)
Procedure, shortened: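 BCL2L11 transcript levels are measured by Fluidigm qRT-PCR, normalized to three housekeeping genes. HepaRG cultures were plated 48 h, then treated 48 h with test chemical (top 100 uM, half-log, 0.5% DMSO vehicle); curves were fitted bidirectionally against DMSO.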

[9] = read-out: Apolipoprotein A-V (APOA5) gene, APOA5 (gene 116519); test: LTEA_HepaRG_APOA5: Life Technologies and Expression Analysis (LTEA) Assay for Apolipoprotein A-V (APOA5) gene using HepaRG (AID 2283474)
Procedure, shortened: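 APOA5 transcript levels were quantified by qRT-PCR, normalized to three housekeeping genes, after 48 h chemical treatment of HepaRG cells (8 points, 100 uM maximum, half-log steps, 0.5% DMSO). Curves fitted in both directions against vehicle.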

[10] = read-out: Apoptosis regulator Bcl-2 (Homo sapiens) (UniProt P10415); test: LTEA_HepaRG_BCL2: Life Technologies and Expression Analysis (LTEA) Assay for Bcl-2 gene using HepaRG (AID 2283475)
Procedure, shortened: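 Each chemical was tested in duplicate on HepaRG cultures held in serum-free induction medium for 48 h, highest concentration 100 uM with half-log dilutions. Transcript levels came from multiplexed qRT-PCR, normalised to housekeeping genes; activity was scored in either direction relative to DMSO.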

Caspase-3 (Homo sapiens) = Caspase-3 (Homo sapiens) (UniProt P42574); test: LTEA_HepaRG_CASP3: Life Technologies and Expression Analysis (LTEA) Assay for cysteine-aspartic acid protease (CASP3) using HepaRG (AID 2283477)
Sequence of Caspase-3 (Homo sapiens) (P42574 whole entry, looked up): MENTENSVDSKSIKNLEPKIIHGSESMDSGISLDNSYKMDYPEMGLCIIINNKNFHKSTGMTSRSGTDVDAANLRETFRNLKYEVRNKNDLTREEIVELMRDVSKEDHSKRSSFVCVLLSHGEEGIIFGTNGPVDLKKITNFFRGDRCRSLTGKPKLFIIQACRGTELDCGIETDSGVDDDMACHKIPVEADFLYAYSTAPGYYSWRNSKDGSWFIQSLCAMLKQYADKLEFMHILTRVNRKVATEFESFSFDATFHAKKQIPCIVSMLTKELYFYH
Procedure, shortened: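 Expression of CASP3 was quantified by TaqMan qRT-PCR against three housekeeping genes (ACTB, GAPDH, POLR2A), bidirectionally versus 0.5% DMSO. HepaRG cultures received compounds in duplicate, top 100 uM with half-log steps, for 48 h in serum-free induction medium.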

[11] = read-out: Cytochrome P450 (CYP24A1), CYP24A1 (gene 1591); test: LTEA_HepaRG_CYP24A1: Life Technologies and Expression Analysis (LTEA) Assay for Cytochrome P450 (CYP24A1) using HepaRG (AID 2283478)
Procedure, shortened: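 mRNA of CYP24A1 quantified by TaqMan qRT-PCR (ACTB/GAPDH/POLR2A normalization) after 48 h chemical exposure of HepaRG cells, top concentration 100 uM, half-log steps, 0.5% DMSO vehicle, duplicates. Curves fitted bidirectionally against DMSO baseline.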

[12] = read-out: Cytochrome P450 (CYP1A2), CYP1A2 (gene 1544); test: LTEA_HepaRG_CYP1A2: Life Technologies and Expression Analysis (LTEA) Assay for Cytochrome P450 (CYP1A2) using HepaRG (AID 2283479)
Procedure, shortened: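 CYP1A2 transcript measured by TaqMan qRT-PCR against three housekeeping genes after 48-hour chemical exposure of HepaRG cells. Eight-point half-log series topping at 100 uM in 0.5% DMSO, duplicates; gain or loss fitted relative to vehicle.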

[13] = read-out: cysteine-aspartic acid protease (CASP8), CASP8 (gene 841); test: LTEA_HepaRG_CASP8: Life Technologies and Expression Analysis (LTEA) Assay for cysteine-aspartic acid protease (CASP8) using HepaRG (AID 2283480)
Procedure, shortened: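 CASP8 transcript measured by TaqMan qRT-PCR with ACTB/GAPDH/POLR2A normalization, after 48 h chemical exposure of HepaRG cells in serum-free induction medium. Eight concentrations, top 100 uM, half-log steps, 0.5% DMSO vehicle; fits in both directions versus DMSO.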

[14] = read-out: Cytochrome P450 2C19 (Homo sapiens) (UniProt P33261); test: LTEA_HepaRG_CYP2C19: Life Technologies and Expression Analysis (LTEA) Assay for CYP2C19 using HepaRG (AID 2283482)
Procedure, shortened: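 CYP2C19 transcript levels by qRT-PCR, normalized to three housekeeping genes, in HepaRG cells after 48 h chemical exposure. Eight-point half-log series topping at 100 uM, 0.5% DMSO vehicle. Increases and decreases both fitted against DMSO.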

CYP2C8 (gene 1558) = test: LTEA_HepaRG_CYP2C8: Life Technologies and Expression Analysis (LTEA) Assay for CYP2C8 using HepaRG (AID 2283483)
Procedure, shortened: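 CYP2C8 expression measured by TaqMan qRT-PCR and normalized to three housekeeping genes. HepaRG cultures were treated for 48 h with an eight-point half-log series topping at 100 uM, vehicle 0.5% DMSO, duplicates; fitted both directions against DMSO.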

CYP2E1 (gene 1571) = test: LTEA_HepaRG_CYP2E1: Life Technologies and Expression Analysis (LTEA) Assay for CYP2E1 using HepaRG (AID 2283485)
Procedure, shortened: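 Assay uses 48 h exposure of HepaRG hepatic cells, eight concentrations to 100 uM. Expression of CYP2E1 is quantified by TaqMan qRT-PCR with ACTB, GAPDH and POLR2A normalization; curves fitted in both directions relative to vehicle.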

CYP4A11 (gene 1579) = test: LTEA_HepaRG_CYP4A11: Life Technologies and Expression Analysis (LTEA) Assay for CYP4A11 using HepaRG (AID 2283486)
Procedure, shortened: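 Readout is CYP4A11 transcript level by qRT-PCR, normalized to three housekeeping genes and fitted bidirectionally against 0.5% DMSO. Human HepaRG cells were treated 48 h, in duplicate, with an 8-point half-log series topping at 100 uM.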

[15] = read-out: Cytochrome P450 (CYP2B6), CYP2B6 (gene 1555); test: LTEA_HepaRG_CYP2B6: Life Technologies and Expression Analysis (LTEA) Assay for Cytochrome P450 (CYP2B6) using HepaRG (AID 2283481)
Procedure, shortened: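 CYP2B6 transcript level quantified by qRT-PCR against three housekeeping genes, fitted bidirectionally relative to DMSO. HepaRG cultures received chemicals for 48 h, 8-point half-log series from 100 uM in 0.5% DMSO, duplicate wells, serum-free induction medium.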

Measured: AC50

Sequence of Cytochrome P450 2C19 (Homo sapiens) (P33261 whole entry, looked up): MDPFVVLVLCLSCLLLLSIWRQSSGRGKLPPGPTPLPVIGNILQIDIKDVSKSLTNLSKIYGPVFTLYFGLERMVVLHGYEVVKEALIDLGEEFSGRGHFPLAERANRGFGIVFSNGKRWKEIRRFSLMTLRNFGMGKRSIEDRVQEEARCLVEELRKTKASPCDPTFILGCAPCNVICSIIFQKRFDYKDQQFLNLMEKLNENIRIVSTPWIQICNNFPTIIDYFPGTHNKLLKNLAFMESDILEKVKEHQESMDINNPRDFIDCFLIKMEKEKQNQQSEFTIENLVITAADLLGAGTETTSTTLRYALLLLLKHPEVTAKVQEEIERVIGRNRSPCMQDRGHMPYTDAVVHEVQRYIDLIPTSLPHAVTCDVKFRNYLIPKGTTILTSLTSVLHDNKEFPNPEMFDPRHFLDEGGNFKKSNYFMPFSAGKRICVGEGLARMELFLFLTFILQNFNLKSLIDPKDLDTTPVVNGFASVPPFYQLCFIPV
Sequence of Apoptosis regulator Bcl-2 (Homo sapiens) (P10415 whole entry, looked up): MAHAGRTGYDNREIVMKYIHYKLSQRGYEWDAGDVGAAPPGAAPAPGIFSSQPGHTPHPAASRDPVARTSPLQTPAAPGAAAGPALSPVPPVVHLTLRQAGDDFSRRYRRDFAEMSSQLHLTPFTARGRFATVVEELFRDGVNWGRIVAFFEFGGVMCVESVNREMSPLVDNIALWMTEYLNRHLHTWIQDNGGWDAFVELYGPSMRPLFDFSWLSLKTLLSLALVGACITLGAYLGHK

CC(C)O.CC(C)O.OCCN(CCO)CCO.OCCN(CCO)CCO.[Ti]
active: CYP2E1 (gene 1571) 50 µM
not listed: [15]
inactive: all other assays above

OCCN(CCO)CCO
active: [15] 21.1 µM
inactive: all other assays above

Oc1cc(Cl)c(Cl)cc1Cl
inactive: all assays above

Clc1cccc(Cl)c1
inactive: all assays above
